# Assay outcomes: PubChem, National Center for Advancing Translational Sciences (NCATS)
# In the library only some 1.5% were active in any assay of this set; here they are far more common.
# Coupling enz = qHTS Assay for Inhibitors of Fructose-1,6-bisphosphate Aldolase from Giardia Lamblia: Coupling assay counterscreen. coupling enzyme system counterscreen, AmpLite Red fluorescence. AID 2472, 2010. 290,000 tested, 0.67% active. activity change, negative = inhibition, % at 58.2 µM, hits read low; in the data active = activity change below about -30%
#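 Compounds tested against the coupling enzymes alone at 57.5 uM final; readout was AmpLite Red fluorescence (525/598 nm) after 20 min at RT.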
# TrxR1 substrate = qHTS Assay for Substrates of Mammalian Selenoprotein Thioredoxin Reductase 1 (TrxR1): qHTS; Thioredoxin reductase 1, cytoplasmic (Rattus norvegicus), O89049; purified TrxR1 substrate turnover, NADPH consumption readout; Potency, µM (highest dose often 114 µM); 390,000 tested, 0.01% active; AID 588456, 2011; note: nearly all actives have a fitted effect of over 50% in size
# Target sequence (O89049 whole entry, looked up): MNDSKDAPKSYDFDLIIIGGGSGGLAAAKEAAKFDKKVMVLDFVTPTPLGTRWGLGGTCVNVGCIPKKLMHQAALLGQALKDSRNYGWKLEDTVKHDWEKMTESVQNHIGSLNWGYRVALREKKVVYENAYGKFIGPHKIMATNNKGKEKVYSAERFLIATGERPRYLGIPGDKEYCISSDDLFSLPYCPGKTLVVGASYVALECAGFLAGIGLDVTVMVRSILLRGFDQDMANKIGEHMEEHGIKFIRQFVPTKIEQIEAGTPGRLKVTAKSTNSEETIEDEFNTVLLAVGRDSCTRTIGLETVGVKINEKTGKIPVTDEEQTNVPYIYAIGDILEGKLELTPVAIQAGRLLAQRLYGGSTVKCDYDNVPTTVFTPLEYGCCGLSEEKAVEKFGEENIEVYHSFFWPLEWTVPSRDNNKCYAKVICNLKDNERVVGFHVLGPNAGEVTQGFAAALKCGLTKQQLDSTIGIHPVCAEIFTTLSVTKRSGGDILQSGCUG
#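 Rat TrxR1, dispensed at 90 nM, was prereduced with 400 uM NADPH (final) for 5 min at ~22 deg C, then incubated with compound 15 min before 400 uM selenite. A first-read NADPH fluorescence drop versus no-compound background flagged substrates.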
# TrxR1 inh = qHTS Assay for Inhibitors of Mammalian Selenoprotein Thioredoxin Reductase 1 (TrxR1): qHTS | AID 588453, 2011 | recombinant rTrxR1, NADPH fluorescence consumption, selenite substrate | Potency, µM (highest dose often 114 µM), hits mostly inhibitors | 390,000 tested, 1% active | Thioredoxin reductase 1, cytoplasmic (Rattus norvegicus), O89049; note: nearly all actives have a fitted effect of over 65% in size
#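 Rat TrxR1 (90 nM in the dispensed reagent) was pre-reduced with 400 uM NADPH for 5 min at room temperature, then incubated with compound for 15 min. After 400 uM selenite was added, NADPH fluorescence (Ex 340/Em 450 nm) was followed for 8 min.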
# USP1 inh = Inhibitors of USP1/UAF1: Primary Screen | Potency, µM (highest dose often 57.1 µM), actives largely listed as inhibitors | Ubiquitin carboxyl-terminal hydrolase 1 (Homo sapiens), O94782 | AID 743255, 2014 | 390,000 tested, 0.23% active | recombinant USP1/UAF1, Ub-Rhodamine cleavage fluorescence; note: nearly all actives have a fitted effect of over 60% in size
#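 Step one: compound is pinned into 1nM USP1/UAF1 in HEPES pH 7.8 buffer with TCEP. Step two: 15 min room-temperature incubation. Step three: Ub-Rho (150nM final) starts cleavage, tracked by fluorescence over six one-minute reads.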
# GALK inh = qHTS Assay for Inhibitors of Human Galactokinase (GALK); Purified GALK, Kinase-Glo residual ATP luminescence; Potency, µM (titrated, usually from 57.5 µM), hits mostly inhibitors; 270,000 tested, 0.007% active; P51570
#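 Quantitative HTS: GALK 5 nM, ATP 35 uM, galactose 100 uM, 1 h room temperature, then luciferase-based ATP detection.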
# Numbers stand for hits; . = inactive; ? = inconclusive; / = no result given; [ ] = dose if it differs, or a comment. Unless noted, calls come from the whole dose curve; as a rule, active = well fitted curve in the direction sought with a large enough effect; inconclusive = small, poorly fitted or top-dose-only effect, or another doubt; inactive = no such curve, though single readings can be large; an effect the other way counts as inactive or inconclusive.
SMILES,Coupling enz,TrxR1 substrate,TrxR1 inh,USP1 inh,GALK inh
Cc1ccccc1C(=O)NNC(=O)/C=C\C(=O)O,.,.,7.08µM,.,.
CCOc1ccc2c(c1)n([O-])c1c([n+]2=O)CCCC1,-58,.,50µM,.,.
Cc1ccc(C(=O)NCC(=O)OCC(=O)c2cccc3ccccc23)cc1,/,.,.[0.0914 µM],/,/
COc1ccccc1C(=O)Nc1c[nH]c(=O)[nH]c1=O,.,.,.,.,.
COc1cc(/C=C(\C#N)C(=O)c2ccc(O)c(O)c2)cc(I)c1O,/,?,?,25µM,/
CCCCOc1ccc(C(O)(CCC)CCN2CCOCC2)cc1 (stereo not given),.,.,?,.,/
COc1ccc(OC)c2sc(N(CCCN(C)C)C(=O)CCS(=O)(=O)c3ccccc3)nc12,/,.,2.8µM,.,/
O=c1c2ncn([C@@H]3O[C@@H]4COP(=O)(O)O[C@H]4[C@H]3O)c2nc2[nH]c(-c3ccccc3)cn12,.,/,/,/,/
COc1ccc(C(=O)N/N=C/c2ccc(N3CCOCC3)s2)cc1OC,/,.,.,.,/
O=C(/C=C/c1ccccc1)c1ccc2c(c1)OCO2,.,.,.,.,.
Cc1cccc(-c2nc(CS(=O)CC(=O)N3CC(C)CC(C)C3)c(C)o2)c1 (stereo not given),.,.,40µM,.,.
C/C=C\C=C/C(=O)Nc1cccc(C2=NOC3(C2)C[C@@H](C(N)=O)N(C(=O)C2(C)CC2)C3)c1 (stereo not given in full),.,.,28µM,.,.
Cn1c(=O)c2nc(NCc3ccccc3)cnc2n(C)c1=O,.,.,.,.,.
Cc1nc2ccc(C(=O)OC(C)C(=O)c3c(C)[nH]c4ccccc34)cc2nc1C (stereo not given),/,.,.,/,/
O=C(/C=C/c1ccco1)N1CCN(S(=O)(=O)c2cccc([N+](=O)[O-])c2)CC1,/,.,.,.,/
O=C(COc1ccccc1C(=O)Nc1ccccc1)Nc1ccccc1-c1ccccc1,/,.,.,/,/
Cn1nnc(NC(=S)NC(=O)c2ccco2)n1,-42.7,.,.,.,.
Cc1ccc(CN(CC2CCCO2)C(=O)CN2C(=O)C(C(C)C)Oc3ccccc32)o1 (stereo not given),.,.,10µM,.,.
CCc1ccc(NC(=O)CSc2ccc(-c3ccco3)nn2)cc1,.,.,?,.,.
CCCCCCCCNc1ccc(/C=C/c2ccnc3ccccc23)cc1,/,.,.,/,/
COc1ccc(N)c2c1C(=O)c1ccccc1C2=O,.,.,.,.,/
CC1=CC(=C(c2ccc(N)cc2)c2ccc(N)cc2)C=CC1=N,/,.,.,/,/
COc1ccc(S(=O)(=O)NCC(c2ccco2)S(=O)(=O)c2cccs2)cc1OC (stereo not given),/,.,?,.,/
CCOc1cc(NC(=O)c2ccccn2)c(OCC)cc1NC(=O)c1ccccc1,.,.[11.4 µM],.,.,.
CC(C)(C)NC(=O)C(c1ccc(Cl)cc1)N(Cc1ccco1)C(=O)CCl (stereo not given),.,.,13µM,.,.
SMILES,Coupling enz,TrxR1 substrate,TrxR1 inh,USP1 inh,GALK inh
COC(=O)N1C(=O)[C@](Cc2ccccc2)(c2ccccc2)N1C(=O)OC,.,.,4µM,.,/
Cc1[nH]nc2c1C(Cc1ccccc1)C(C#N)=C(N)O2 (stereo not given),.,.,25.1µM,.,.
C=C1NN(C(C)C(=O)O)C(=O)N1c1ccc(OCc2ccccc2)cc1 (stereo not given),/,.,.,/,/
CN(C)c1ccc(/C=C\C=C/c2ccnc3ccccc23)cc1,/,.,.,/,/
O=[N+]([O-])c1ccc(Cl)c(S(=O)(=O)Nc2ccc3cn[nH]c3c2)c1,/,.,.,.,/
CCOC(=O)/C=C/C(=O)OCC(=O)Nc1c(Cl)cccc1Cl,.,.,50.1µM,.,.
O=C(O)CCc1ccc(-c2ccc(Br)cc2)o1,.,.,22µM,.,.
COC(=O)C1=C(C)N(C)C(=O)/C1=C\c1ccco1,.,.,25.1µM,.,.
Clc1ncc(C#Cc2ccccc2)c2ncncc12,/,.,18µM,/,/
CCCn1c(CN2CCN(C(=O)c3ccco3)CC2)nc2cc(S(=O)(=O)N(C)C)ccc21,/,.,20µM,.,/
[N-]=C=C1C(=O)NC(=O)C([n+]2ccc(-c3ccncc3)cc2)C1c1ccccc1C(F)(F)F (stereo not given),-65,.,.,?,/
Cc1ccc(S(=O)(=O)N2CCN(c3nc(-c4ccncc4)nc4ccccc34)CC2)cc1,/,.,44.7µM,/,/
O[C@@](CCN1CCCC1)(c1ccccc1)C1CCCCC1,.,/,/,/,/
O=C(Nc1ccc2ccccc2c1)N1CCN(c2ncccc2C(F)(F)F)CC1,-50.3,.,.,.,.
O=[N+]([O-])c1ccccc1S(=O)(=O)NCc1ccccn1,/,.,.,/,/
N#Cc1ccccc1NC(=S)NC(=O)c1cccnc1,.,.,3.55µM,.,.
Cc1ccc(S(=O)(=O)N2CCN(c3nc(-c4cnccn4)nc4ccccc34)CC2)cc1,/,.,.,/,/
Cc1cccc(CN2Cc3cccc4c3[C@H](C=CC4)CC2=O)c1,/,.,.,/,/
Cc1nn(C(C)C(=O)NCCCN2CCCCCC2)c(=O)c2c1sc1ccccc12 (stereo not given),/,.,50µM,.,.
COc1ccc(-c2csc3ncnc(N4CCN(C(=O)c5ccco5)CC4)c23)cc1,/,.,56.2µM,.,/
CC(=O)N1CCN(c2ccc(NCc3ccc4c(c3)OCO4)cc2)CC1,-33.4,.,?,.,.
CC(N=Cc1cccc(O)c1O)c1ccccc1 (stereo not given),-39.0,.,39.8µM,?,.
CCOc1cc(C2c3c(n[nH]c3C)C(=O)N2c2ccc(Br)cc2)ccc1O (stereo not given),.,.,?,.,.
C=CCNc1nc(NC2CCN(C)CC2)c2cc(OC)c(OC)cc2n1,/,.,.,/,/
Cc1ccc2c(C(=O)CNC3=NCCS3)c(C)[nH]c2c1,/,.,.,/,/
SMILES,Coupling enz,TrxR1 substrate,TrxR1 inh,USP1 inh,GALK inh
N#CN=c1snc(-c2ccccc2)n1-c1ccc(Cl)cc1,/,.,.,/,/
Cc1nc(Oc2ccccc2)c2ccccc2n1,.,.,.,.,.
CC1=NN2C(=N)/C(=C\c3cc(C)n(-c4ccccc4)c3C)C(=O)N=C2S1,.,.,.,.,.
Nc1cc(N)[nH]c(=S)n1,/,.,.,/,/
NS(=O)(=O)c1ccc(N=Nc2c[nH]c(=O)c(O)c2)cc1,-38,.,.,28µM,.
OCCNC(=S)Nc1ccc2nsnc2c1,-46.8,.,.,?,.
Cc1cc(NC(=O)COC(=O)c2ccccc2OCCOc2ccccc2)ccc1Br,/,.,.,/,/
